# Bioassay records deposited in PubChem BioAssay by National Center for Advancing Translational Sciences (NCATS).
# RE007 growth inh = less growth of the S. pombe RE007 Vpr strain; S. pombe RE007 Vpr strain, BacTiter-Glo ATP luminescence, 24 h; Potency, µM (series often up to 92.2 µM), inactives show at the highest dose activity change, negative = less growth, actives largely listed as inhibitors; actives 0.21% (n = 360,000); active means well fitted falling curve with a large enough effect; inconclusive means small, poorly fitted or top-dose-only effect; inactive means no such curve, though single readings can be large or run the other way; further: on the % scale 0 is the no-effect control and ±100 the full control effect; nearly all actives have a fitted effect of over 50% in size
#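 Fission yeast RE007 carrying one integrated HIV-1 vpr copy, seeded at OD 0.01 in PMG+AL medium with 23 nL pinned compound. Grown 24 h at 30 degrees; viability read by BacTiter-Glo luminescence after 5 min.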
# Sm TGR block = S. mansoni TGR enzyme inhibition. Q962Y6. actives 3% (n = 360,000). Potency, µM (highest dose often 114 µM), for inactives: at the highest dose activity change, negative = inhibition, actives largely listed as inhibitors. purified TGR, DTNB reduction, TNB absorbance 405 nm; further: on the % scale 0 is the no-effect control and ±100 the full control effect; nearly all actives have a fitted effect of over 60% in size
#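 Kinetic colorimetric format: TGR-catalysed, NADPH-driven DTNB reduction monitored via TNB absorbance. Enzyme dispensed at 20 nM; compound exposure 15 min at room temperature before reaction start.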
# SARS PLpro yeast = blocks SARS-CoV papain-like protease in a yeast assay | Potency, µM (doses to about 32.9 µM), for inactives: top-dose activity, positive = growth rescue, usual class: activators | S. cerevisiae expressing SARS-CoV PLpro, growth rescue | actives 0.19% (n = 330,000); calls by dose curve; further: 0% is about no effect; nearly all actives have a fitted effect of over 55% in size
# LmPK inhibitor = LmPK (Leishmania mexicana) enzyme inhibition; Q27686; purified LmPK, Kinase-Glo ATP luminescence, 1 h; Potency, µM (doses to about 57.5 µM), inactives show at the top dose activity change, negative = inhibition, most hits filed as inhibitors; actives 0.37% (n = 290,000); further: on the % scale 0 is the no-effect control and ±100 the full control effect
# Target sequence (Q27686 whole entry, looked up): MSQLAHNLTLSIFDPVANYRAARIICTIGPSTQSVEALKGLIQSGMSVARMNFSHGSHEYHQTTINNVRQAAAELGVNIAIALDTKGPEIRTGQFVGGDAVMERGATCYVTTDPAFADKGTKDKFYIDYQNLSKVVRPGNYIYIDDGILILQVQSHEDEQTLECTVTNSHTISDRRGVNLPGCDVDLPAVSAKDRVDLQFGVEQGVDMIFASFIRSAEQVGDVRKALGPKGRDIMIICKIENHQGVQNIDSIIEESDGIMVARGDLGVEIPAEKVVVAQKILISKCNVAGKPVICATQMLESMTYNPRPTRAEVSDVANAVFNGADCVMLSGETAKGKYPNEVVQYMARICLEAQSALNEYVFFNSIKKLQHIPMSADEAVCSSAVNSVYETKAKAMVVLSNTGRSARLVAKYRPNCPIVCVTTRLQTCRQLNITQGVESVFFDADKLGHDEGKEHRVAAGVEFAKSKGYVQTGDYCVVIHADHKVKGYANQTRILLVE
#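 In 50 mM imidazole pH 7.2 with 7 mM MgCl2, LmPK (0.1 nM) turned over PEP (0.5 mM) and ADP (0.1 mM) for 1 h at room temperature. Luciferase read-out of ATP.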
# Tb PYK inh = T. brucei pyruvate kinase inhibition; AID 624173; Potency, µM (series often up to 76.8 µM), inactives show at the top dose activity, negative = inhibition, hits mostly inhibitors; Q57TT1; TbPYK enzyme, Kinase-Glo Plus ATP luminescence, 45 min; actives 0.12% (n = 410,000); further: on the % scale 0 is the no-effect control and ±100 the full control effect; nearly all actives have a fitted effect of over 50% in size
#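 Readout: single end-point luminescence (Kinase-Glo Plus, 10 min). Reaction conditions were TbPYK/substrate plus 130 uM ADP, 45 min at RT, pH 7.2 TEA buffer. No-enzyme wells served as controls, and data were normalized before concentration-response fitting.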
# NS1 inh = inhibitors of influenza NS1 protein function. actives 0.4% (n = 270,000). AID 2326. Potency, µM (series often up to 46.1 µM), for inactives: at the highest dose activity, positive = more growth; calls by dose curve; further: actives are rising curves; nearly all actives have a fitted effect of over 50% in size
#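 Read-out: OD600 growth recovery of NS1-expressing budding yeast. Cells grown overnight at 30C in -URA glucose medium, washed, resuspended and diluted 1:100 in 2% galactose assay medium, pH 6.0. Same strain lacking NS1 served as positive control.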
# Active calls of the source: *; ? = inconclusive; . = not tested or not shown; [ ] = another dose, or the depositor's remark. Shown are actives, neighbours in structure and some others; about 3.3% of the full set was active somewhere. Unless noted, the call rests on the fitted dose curve; in most records, active means well fitted curve in the direction sought with a large enough effect; inconclusive means small, poorly fitted or top-dose-only effect, or another doubt; inactive means no such curve, though single readings can be large; an effect the other way counts as inactive or inconclusive. Potency means the concentration at half of the fitted maximal effect.
SMILES,RE007 growth inh,Sm TGR block,SARS PLpro yeast,LmPK inhibitor,Tb PYK inh,NS1 inh
CCc1ccc(C(C)NC(=S)NC2CCCCC2)cc1 (stereo unspecified),-1.2%,-5.1%,?,2.7%,0.4%,-74.6%
CCc1ccc(NC(=O)C2CCCN(S(=O)(=O)c3cccc4cccnc34)C2)cc1 (stereo unspecified),.,-11.2%,.,.,1.1%,.
Cc1nnc(NC(=O)c2nc(S(=O)(=O)Cc3ccccc3)ncc2Cl)s1,-3.7%,22.4µM*,3.7%,-0.2%,-9.2%,-8.1%
Cc1c(OC(=O)N(C)C)ccc2c1O/C(=C\c1ccco1)C2=O,6.2%,11.2µM*,-3.9%,1.9%,-18.9%,-6.8%
COc1ccc(-c2cc3ccc(O)c(CN4CCCC4)c3oc2=O)cc1OC,.,-19.7%,.,.,1.0%,.
COc1ccccc1C1C(C#N)=C(N)Oc2cc(C)n(Cc3ccccn3)c(=O)c21 (stereo unspecified),-4.6%,35.5µM*,15.5%,11.1%,-8.8%,9.8%
COc1ccccc1C1CC(c2ccco2)=NN1S(C)(=O)=O (stereo unspecified),-19.2%,?,-1.3%,-7.0%,-7.1%,-0.5%
Cc1cccc(NC(=O)/C(=C\c2ccco2)NC(=O)c2cccs2)c1,-25.7%,50.1µM*,-6.2%,-3.1%,-27.4%,-16.0%
CCCN[C@@H](C)C(=O)Nc1c(C)csc1C(=O)OC,.,.,.,.,-6.0%[33.2 µM],.
O=C(Nc1ccc2c(c1)N(C1CCCC1)C(=O)c1ccccc1S2)c1ccc(F)cc1,.,5.7%,.,.,2.0%,.
C[N+]1(C)[C@@H]2CC[C@H]1CC(OC(=O)[C@@H](CO)c1ccccc1)C2 (stereo partly specified),.,8.91µM*,3.3%,0.9%,-20.3%,-2.3%
O=C(CSc1nnc(C2CC2)n1-c1ccccc1)NCc1ccco1,23.9%,?,4.9%,8.0%,-6.2%,-0.3%
COC(=O)c1n[nH]n(-c2ccccc2)c1=O,.,12.6%,.,.,-3.0%,.
COc1ccc(NCc2cc3cc4c(cc3n(CC(=O)Nc3ccc(F)cc3)c2=O)OCCO4)cc1,.,1.5%,.,.,2.8%,.
CCCCCCCCCCC[N+](C)(C)CC/C=C1/c2ccccc2Sc2ccc(Cl)cc21,.,1.78µM*,-3.1%,-1.4%,-5.0%,-89.4%
COCCCN=C(c1ccco1)n1c(=S)nc(-c2ccco2)n(CCCOC)c1=S,-11.6%,20µM*,-24.5%,-0.4%,-12.0%,-32.1%
O=C(CCl)N1CCN2C(=O)c3ccccc3C12c1ccc(Cl)cc1 (stereo unspecified),-18.7%,2.51µM*,-0.3%,1.4%,-2.0%,2.9%
CO/C=C\C=C/c1nnn(-c2ccc(Cl)cc2)n1,?,8.91µM*,-77.4%,1.3%,-7.4%,-44.6%
Cc1nnc(SCc2nc3ccccc3c(=O)n2-c2ccccc2Cl)n1N,-4.7%,56.2µM*,3.7%,-1.3%,-1.0%,-0.3%
CCOC(=O)c1sc(NC(=O)CSc2nnc(-c3ccco3)n2CC)c(C(=O)OCC)c1C,0.0%,20µM*,4.3%,10.5%,-11.6%,27.2%
CCc1nn(Cc2c(C)cc(C)cc2C)c(=O)c2cc3cc(C)ccc3n12,.,-4.9%,.,.,1.0%,.
Cc1ccc(C)c(C(=O)CSc2nc(-c3ccccc3)nc3c2CCCC3)c1,.,-5.7%,.,.,-1.8%,.
CC1CCN(C2CC(=O)N(c3ccc(Br)cc3Br)C2=O)CC1 (stereo unspecified),39.8µM*,20µM*,-5.0%,3.6%,-1.5%,-87.5%
Nc1nc(Sc2ccc(C(F)(F)F)cc2[N+](=O)[O-])n[nH]1,-4.0%,0.8%,13.9%,-2.0%,-3.9%,11.3%
Cc1ccn2c(NC3CCCC3)c(-c3cccs3)nc2c1,-8.8%,20µM*,-2.6%,-11.6%,-26.4%,.
CCn1nc(C(=O)N2CCc3ccccc32)c2ccccc2c1=O,11.6%,1.2%,-0.5%,.,3.5%,.
CCc1c(C(C)S(=O)(=O)c2ccc(C)cc2)[nH]c(=O)n1-c1ccc(C)cc1 (stereo unspecified),-2.3%,2.82µM*,-8.7%,4.1%,-8.0%,1.9%
CCOC(=O)c1sc2nc(CC(=O)OC)nc(NCCN(CC)CC)c2c1C,-2.1%,-15.9%,6.7%[6.58 µM],7.9%,-0.6%,4.1%
